From PubChem
Only some compounds are listed: those with a hit (about 3.9% of all), similar ones and a draw of the others.
TGFb inhibitor: blocks TGF-b signaling. AID 588855. hit rate 1.2% among 410,000. HepG2 CAGA-GFP TGF-b/SMAD3 reporter, GFP fluorescence, 18 h; TGF-beta stimulated, 500 pg/mL final. Potency, µM (top dose mostly 46.1 µM), for the others: at the top dose activity, negative = inhibition, actives largely listed as inhibitors; note: % is set by controls: 0 for no effect and ±100 for the full control effect; nearly all actives have a fitted effect of over 65% in size
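Read-out: total well GFP (ex488/em500-530) summed from mean per-cell fluorescence. Cells: HEPG2 CAGA-GFP, 1% FBS DMEM, 18 h at 37 degrees C with 500 pg/mL final TGF-beta. Unstimulated wells served as the full-inhibition control; stimulated DMSO wells = 0%.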
HT1080 IDH1KD tx: toxicity to HT-1080 IDH1 knockdown cells (counter line) | HT-1080 IDH1 knockdown viability, ATP luminescence, 48 h | hit rate 2% among 360,000 | Potency, µM (highest dose often 46.1 µM), without a hit: top-dose activity, negative = toxicity, hits mostly cytotoxic | AID 686971;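 note: 0% = DMSO wells and -100% = cell-free medium wells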
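HT-1080-IDH1KD cells (IDH1 knocked down), 750/well in RPMI with 5% FBS, treated with compound 48 h at 37 degrees C. Viability by CellTiter-Glo luminescence, normalised to DMSO and no-cell wells; concentration-response curves classed.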
HT1080NT lethal: kills 2HG-producing HT-1080-NT fibrosarcoma cells. hit rate 1.6% among 360,000. Potency, µM (titrated, usually from 46.1 µM), for the others: at the highest dose activity, negative = less viability, usual class: cytotoxic. AID 686970. HT-1080-NT fibrosarcoma viability, CellTiter-Glo ATP luminescence, 48 h;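 note: NT is the 2HG producing partner of a matched IDH1 knockdown line; 0% = DMSO-treated cells and -100% = media-only wells without cells; nearly all actives have a fitted effect of over 55% in size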
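Viability by CellTiter-Glo luminescence after 48 h compound exposure at 37C of HT-1080-NT cells (750/well, RPMI, 5% FBS). % activity scaled between DMSO wells and medium-only wells, then curve-fitted and categorized by curve class.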
ATXN viability: viability counter-screen for ATXN expression inhibitors; hit rate 0.49% among 400,000; Potency, µM (top dose mostly 56.7 µM), most hits filed as cytotoxic; S2 cells (HEK-293 line with an ATXN2-luciferase reporter) viability, CellTiter-Fluor protease fluorescence, 24 h; note: nearly all actives have a fitted effect of over 40% in size
ATXN2 expr inh: ATXN2 expression inhibition | Potency, µM (doses to about 57 µM), without a hit: top-dose activity change, negative = inhibition, usual class: inhibitors | HEK-293 ATXN2-luciferase reporter, luminescence, 24 h | hit rate 0.72% among 360,000 | AID 1745845; note: % is set by controls: 0 for no effect and ±100 for the full control effect; nearly all actives have a fitted effect of over 55% in size
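qHTS (up to 57 uM final) was run with 24 h compound exposure of reporter cells at 37 °C. Each well was multiplexed: SteadyGlo luminescence measured ATXN2-luciferase expression after a fluorogenic Gly-Phe-AFC viability readout (25 uM final).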
HepG2 viability: counter-screen for TGF-b inhibitors: cytotoxicity in HepG2 cells; Potency, µM (highest dose often 46.1 µM), without a hit: at the highest dose activity change, negative = cytotoxicity, actives largely listed as cytotoxic; hit rate 0.76% among 410,000; AID 588856; HepG2 CAGA-GFP viability, ATP luminescence, 18 h
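CellTiter-Glo luminescence gave cytotoxicity after 18 hours at 37 degrees C. The cells were HepG2 CAGA-GFP in 1% FBS DMEM, stimulated with 500 pg/mL TGF-beta after compound addition. %Activity was normalised to no-cell wells (complete cell-killing) and DMSO (no toxicity), and curves were fitted and classified.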
Active calls of the source: *; i = inactive; ? = inconclusive; nt = not tested or not shown; ! = not confirmed by another sample; [ ] = another dose, or the depositor's remark. Calls come from the whole dose curve; as a rule, active = well fitted curve in the direction sought with a large enough effect; inconclusive = small, poorly fitted or top-dose-only effect, or another doubt; inactive = no such curve, though single readings can be large; an effect the other way counts as inactive or inconclusive. Potency is the fitted concentration of half-maximal effect.

SMILES	TGFb inhibitor	HT1080 IDH1KD tx	HT1080NT lethal	ATXN viability	ATXN2 expr inh	HepG2 viability
C(=C\c1ccccc1)/CN1CCN(C(c2cccc3ccccc23)c2nnnn2Cc2ccccc2)CC1 (stereo not given)	?	?	?	i	-14.6%	-2.2%
CC(C)(C)OC(=O)C(Cl)(C(=O)OC(C)(C)C)c1ccc2nnnn2n1	-0.8%	18.4µM*	?	i	-22.9%	-17.3%
Cc1ccc(S(=O)(=O)N(CC(O)Cn2c3ccccc3c3ccccc32)c2cccc(C(=O)NCCO)c2)cc1 (stereo not given)	12.6µM*	nt	nt	nt	?	15.8µM*
C[C@]12CC[C@@H]3c4ccc(O)cc4C[C@@H](CCCCCCCCCS(=O)CCCC(F)(F)C(F)(F)F)[C@H]3[C@H]1CC[C@H]2O (stereo not given in full)	nt	nt	nt	nt	-7.3%	nt
Cc1ccc(-n2ncc(C(=O)NCCN3CCc4ccccc4C3)c2C2CCNCC2)cc1C	14.7%	nt	nt	i	-13.5%	-22.8%
Cc1ccc2scc(N3CCN(c4ccc(F)cc4)CC3)c(=O)c2c1	-9.3%	nt	nt	?	-20.0%	-15.6%
CN(C)c1ccc(N=Nc2nccs2)cc1	-4.4%	-25.8%	-14.9%	10µM*	nt	-19.3%
COc1cc(/C=C/c2nnc3c4ccccc4ncn23)cc(OC)c1OC	-5.1%	?	?	i	9.5%	1.1%
CC(=O)c1c(C)[nH]c(C(=O)N2CCN(c3ccc(F)cc3)CC2)c1C	-13.1%	10µM*	?	i	23.0%	-34.3%
COc1ccc(OC)c(CNC(=O)C2CCN(S(=O)(=O)c3cn(C)cn3)CC2)c1	13.5%	nt	nt	nt	nt	-0.6%
Cc1[nH]c(-c2ccc(F)cc2)cc1C(=O)N1CCN(c2ccc(Cl)cc2)CC1	?	5.6%	2.6%	?	14.1µM*	-64.1%
COc1ccc(C2C=C(c3ccccc3)Nc3nc(NC(=O)/C=C/c4ccc(F)cc4)nn32)cc1 (stereo not given)	1.5%	nt	nt	i	0.5%	-2.5%
CCOc1ccc(NC(=O)CSC2=Nc3ccccc3C3=NC(CC(=O)NCc4ccccc4OC)C(=O)N23)cc1 (stereo not given)	0.6%	nt	nt	nt	nt	-2.1%
c1cc2cc(-c3c(-c4ccc5c(c4)OCO5)noc3-c3ccsc3)ccc2[nH]1	?	?	-26.3%	i	14.4%	-84.9%
O=C1C(Cc2ccccc2)Nc2ncnc(N3CCCCC3)c2N1Cc1ccc(Br)cc1 (stereo not given)	?	?	?	i	-5.6%	3.16µM*!
CNCc1c(OCc2ccccc2F)ccc2ccccc12	?	?	18.4µM*	i	?	-40.8%
Nc1nonc1C(=O)NCCNCc1c(OCc2ccccc2F)ccc2ccccc12	?	10µM*	?	?	?	-95.9%
Cc1ccc(C)c(CN2C(=O)C(O)(c3c[nH]c4ccccc34)c3ccccc32)c1 (stereo not given)	?	nt	nt	i	?	-102.8%
CC(C)N(C(=O)Nc1ccc2nsnc2c1)C(C)C	?	?	18.4µM*	i	?	-23.8%
Cc1cc(O)c2c(C)c(CC(=O)NCc3ccccc3Cl)c(=O)oc2c1	-4.2%	nt	nt	i	3.1%	-7.5%
CCOC(=O)Nc1ccc2c(c1)N(C(=O)CCN(CC)CC)c1ccccc1S2=O (stereo not given)	14.1µM*	25.9µM*	16.4µM*	?	14.0%	-94.9%
CCCOc1ccc(/C=N/NC(=O)CN(c2ccc(OCC)cc2)S(C)(=O)=O)cc1	?	-0.4%	-8.7%	i	0.0%	-30.4%
O=C(C=Cc1ccco1)c1ccco1	-11.2%	9.6%	9.4%	i	1.3%	-5.8%
COc1ccc(CC(N)c2csc(NC(=O)c3cc(C(C)(C)C)nn3Cc3ccccc3)n2)cc1 (stereo not given)	?	20.6µM*	20.6µM*	i	?	11.2µM*
COc1ccc(/C=N/NC(=O)c2ccc(F)cc2)cc1CN1CCc2cc(OC)c(OC)cc2C1C (stereo not given)	-21.2%	?	?	i	-9.4%	-20.8%
SMILES	TGFb inhibitor	HT1080 IDH1KD tx	HT1080NT lethal	ATXN viability	ATXN2 expr inh	HepG2 viability
COc1ccc(S(=O)(=O)Nc2cc(SCC(=O)O)c(O)c3ccccc23)cc1	11.2µM*	-5.9%	?	?	nt	-107.4%
O=c1c2cc(F)ccc2sn1-c1ccc(F)cc1	15.8µM*	?	?	nt	?	-55.6%
COc1ccc(Nc2ccc3c(c2)=NC2(CCCCC2)[N+]=3[O-])cc1	3.16µM*	?	?	nt	?	12.6µM*
CCOc1ccc(OCC)c(NC(=O)CCC(=O)N2CCOc3ccccc32)c1	1.2%	nt	nt	i	-10.9%	-0.8%
C/C(=N\NC(=O)c1cccc(N/N=C(\C)c2cc(O)ccc2O)c1)c1cc(O)ccc1O	?	18.4µM*	23.1µM*	?	?	-50.3%
c1ccc(-c2onc(-c3ccco3)c2-c2ccc3[nH]ccc3c2)cc1	14.1µM*	-14.5%	-17.1%	i	-10.6%	-39.9%
CCn1cc(C(c2ccccc2)C(C(C)=O)[N+](=O)[O-])c2ccccc21 (stereo not given)	-0.9%	-10.9%	?	i	-2.1%	6.2%
CCOc1cc(Cn2c(-c3ccc(O)c(OCC)c3)nc3ccccc32)ccc1O	-11.4%	nt	nt	i	-21.0%	-15.5%
NC(N)=N/N=C/c1cccc(Cl)c1Cl	-15.6%	20.6µM*	23.1µM*	i	-27.8%	-20.4%
NC(Cc1ccccc1)c1csc(Nc2nncc3ccccc23)n1 (stereo not given)	15.8µM*	?	?	nt	?	-100.6%
COc1ccc(C(NC(=O)C2CCN(CCOc3ccc(Cl)cc3)CC2)c2cccs2)cc1 (stereo not given)	?	?	20.6µM*	?	-23.7%	-61.0%
COc1cc(CNCCCN2CCOCC2)ccc1OCC(=O)Nc1cccc(C(F)(F)F)c1	25.0%	?	?	i	-25.2%	-37.1%
COc1ccc(Cn2c(-c3ccc(C)cc3)c[n+]3ccccc23)cc1	?	1.16µM*	4.11µM*	?	16.8µM*	-28.1%
Cc1cc(C(=O)N/N=C/c2cc(Br)ccc2OC(=O)c2ccccc2)n[nH]1	-21.1%	8.2µM*	?	i	26.7µM*	-34.5%
COc1ccccc1NC(=O)CCc1nc(-c2cccs2)no1	-4.1%	17.5%	7.0%	?	4.9%	23.8%
CCc1ccc(NC(=O)c2ccc(F)c(S(=O)(=O)N(C)C3CCCCC3)c2)cc1	-8.7%	nt	nt	nt	nt	0.8%
O=[N+]([O-])c1cc(C(F)(F)F)ccc1NCCCCNS(=O)(=O)c1ccc(Cl)cc1	?	?	?	?	?	10µM*
Cc1nc2ccccn2c1-c1csc(Nc2cccc(O)c2)n1	?	1.46µM*	1.64µM*	?	-8.2%	1.5%
